Source: article PMC4336329 (PLoS ONE, 2015)
In all, about 310,000 compounds went through this assay and about 14,000 (4.5%) showed an effect of 50% or more. The effect is printed as a negative number. Only a selection was taken, and strong results are over-represented in it overall.

The compounds below were run against human ether-à-go-go-related gene (hERG) potassium channel (human, UniProt Q12809) (assay: primary screen, population patch clamp on CHO cells stably expressing hERG; higher = less effect of the substance).
Chain of human ether-à-go-go-related gene (hERG) potassium channel (Q12809 whole entry, looked up): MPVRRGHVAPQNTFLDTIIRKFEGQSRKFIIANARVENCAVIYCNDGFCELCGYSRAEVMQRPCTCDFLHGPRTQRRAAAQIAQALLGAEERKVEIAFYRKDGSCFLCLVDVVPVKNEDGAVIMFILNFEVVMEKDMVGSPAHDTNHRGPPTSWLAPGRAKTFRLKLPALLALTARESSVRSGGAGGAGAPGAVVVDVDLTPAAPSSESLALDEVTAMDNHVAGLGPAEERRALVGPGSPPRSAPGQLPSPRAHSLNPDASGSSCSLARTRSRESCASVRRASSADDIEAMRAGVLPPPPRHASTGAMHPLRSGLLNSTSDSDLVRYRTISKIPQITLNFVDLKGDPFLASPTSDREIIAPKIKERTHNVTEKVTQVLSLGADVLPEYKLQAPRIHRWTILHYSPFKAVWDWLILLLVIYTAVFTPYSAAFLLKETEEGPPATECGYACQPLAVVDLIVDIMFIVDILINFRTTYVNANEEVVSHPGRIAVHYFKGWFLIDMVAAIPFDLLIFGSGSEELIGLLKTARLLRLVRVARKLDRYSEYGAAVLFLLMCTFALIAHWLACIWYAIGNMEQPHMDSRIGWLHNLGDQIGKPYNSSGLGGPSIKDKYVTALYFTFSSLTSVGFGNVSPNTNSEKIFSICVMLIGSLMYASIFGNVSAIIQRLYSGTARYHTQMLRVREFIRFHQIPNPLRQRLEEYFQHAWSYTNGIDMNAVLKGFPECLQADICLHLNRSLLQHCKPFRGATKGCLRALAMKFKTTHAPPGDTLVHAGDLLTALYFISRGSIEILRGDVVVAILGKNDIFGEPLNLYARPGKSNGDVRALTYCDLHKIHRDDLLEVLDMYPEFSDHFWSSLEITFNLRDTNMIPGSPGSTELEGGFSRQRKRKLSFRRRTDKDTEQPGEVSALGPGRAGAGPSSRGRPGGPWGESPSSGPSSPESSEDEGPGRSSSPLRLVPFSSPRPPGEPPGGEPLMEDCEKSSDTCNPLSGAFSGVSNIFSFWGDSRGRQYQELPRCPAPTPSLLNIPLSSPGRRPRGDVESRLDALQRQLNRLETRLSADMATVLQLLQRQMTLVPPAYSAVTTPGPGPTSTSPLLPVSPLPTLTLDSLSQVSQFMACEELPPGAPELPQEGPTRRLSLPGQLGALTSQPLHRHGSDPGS
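Further: peak tail current of the secondary pulse compared with the same well before compound.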

Compound | hERG current change (%, negative = inhibition) at 10uM [%]
CCOC(=O)Cn1c(=N)n(CCOc2ccc(F)cc2)c2ccccc21.Cl | -65.8
COc1ccc(CNCCCSc2ncccn2)cc1OC.Cl | 11.9
COc1ccc(S(=O)(=O)N2CCOC2CNC(=O)C(=O)NCCCN2CCOCC2)cc1OC (stereo not shown) | 8.41
CCn1cc(CN2CCC(C(=O)Nc3ccc(Oc4cccnc4)cc3)CC2)c(C)n1 | -18.4
CCN(Cc1nc2cc(OC)c(OC)cc2c(=O)[nH]1)C(=O)c1ccc(S(=O)(=O)N(C)C)cc1 | 4.07
CCN1C(=O)N[C@@H](c2ccccc2)C(C(=O)OC)=C1C | -1.67
Cn1nc(-c2ccccc2)c(-c2nc(-c3ccc(Cl)cc3)no2)c1Cl | 6.65
O=C(Nc1ccc(N2CCOCC2)c(Cl)c1)c1cc2ccccc2o1 | -36.1
Cc1cccc(C)c1NC(=O)CN(C)C(=O)c1ccccc1Sc1ccccc1C#N | -4.76
CCc1cc2c(Nc3ccc(O)cc3)nc(C)nc2s1.Cl | 8.46
C=CCc1ccc(OCCn2nnc3ccccc32)c(OC)c1 | -12.8
O=C(N/N=C/C=C/c1ccccc1)C1CC1(c1ccccc1)c1ccccc1 (stereo not shown) | -1.54
O=C1/C(=C\c2ccc([N+](=O)[O-])cc2)CCc2ccccc21 | -6.6
CCOc1ccccc1C(=O)N1CCC(n2nnc3cc(C(F)(F)F)ccc32)CC1 | -60
O=C(NCCCN1CCCC1=O)c1cc(-c2ccc3c(c2)OCO3)nc2ccccc12 | -4.06
CCC(C)NC(=O)CSc1nc2ccccc2c(=O)n1-c1c(C)n(C)n(-c2ccccc2)c1=O (stereo not shown) | 1.66
COc1cccc(/C=N/NC(=O)Cn2nc(C)c([N+](=O)[O-])c2C)c1O | -13.1
CC(=O)c1c(C)[nH]c(C(=O)N2c3ccccc3CC2C)c1C (stereo not shown) | 5.33
CCOC(=O)C1(CCOc2ccccc2)CCN(Cc2cc(OC)c(O)cc2Cl)CC1 | -69.2
C=CCn1c(N2CCN(c3ccc(OC)cc3)CC2)nc2c1c(=O)n(C)c(=O)n2C | -32.1
Cl.NCCOc1ccccc1OCCN | 22.1
CCn1c(=N)n(CC(O)COc2ccc(C)cc2)c2ccccc21.Cl (stereo not shown) | -70

Compound | hERG current change (%, negative = inhibition) at 10uM [%]
Cc1ccc(S(=O)(=O)NCC(c2ccc3c(c2)OCO3)N2CCOCC2)cc1 (stereo not shown) | -8.63
Cc1ccc(C(=O)N/C(=C\c2cccc([N+](=O)[O-])c2)C(=O)OCN2C(=O)c3ccccc3C2=O)cc1 | -11
O=C(/C=C/c1ccco1)Nc1cc(Cl)ccc1C(=O)O | -10.3
COc1ccc(Cn2c(C)c(C)c(C#N)c2NC(=O)Nc2ccc(F)cc2)cc1 | -3.49
Cc1ccccc1CN(C)CCc1ccccn1.O=C(O)C(=O)O | -7.25
CC(C)c1nc(SCC(=O)NCc2ccccc2)n[nH]1 | 2.8
Cc1ccsc1C(=O)C1CCCN(Cc2cnn(C(C)C)c2)C1 (stereo not shown) | -56.4
O=C(NCCCN1CCOCC1)c1cc(Cl)ccc1OCc1ccccc1 | -55.7
CC(=O)c1sc(NC(=O)CCOc2ccccc2)nc1C | 5.9
CN(/N=C/c1ccco1)C1=NS(=O)(=O)c2ccccc21 | 4.85
COc1ccc(Nc2nnc(Cc3ccccc3)c(=O)[nH]2)c(OC)c1 | 3.85
Cc1ccc(C)c(S(=O)(=O)N2CCN(CC(=O)Nc3ccc([N+](=O)[O-])cc3)CC2)c1 | -40.7
CC1(C)CC(=O)C2=C(C1)OC(/N=C/N1CCOCC1)=C(C#N)C2c1ccccc1 (stereo not shown) | -11
COc1ccc(C2CC(=O)C=C(NCC3CCCO3)C2)cc1 (stereo not shown) | -9.1
N#Cc1ccc(-c2ccc(Cl)cc2)nc1SCC(=O)c1cccc(Cl)c1 | 28.9
CCn1c(CCCNC(=O)c2ccc(F)cc2)nc2ccccc21 | -41.3
Cc1ccc(S(=O)(=O)c2nc(-c3cccs3)oc2NCCCN(C)C)cc1 | -67.8
CCc1ccc(CN2CCC(Oc3ccc(C(=O)N4CCCC4)cc3)CC2)cc1 | -81.3
O=C(NC(=S)N1CCOCC1)c1cc2ccccc2o1 | 12.7
COc1cc(-c2nnc3sc(C4CCCCC4)nn23)cc(OC)c1OC | -43.7
CN(Cc1ccccc1)C(=S)NC(=O)c1cccs1 | 8.32
Cn1cc([C@@H]2C[C@H]3CN(Cc4cccc(Cl)c4)C(=O)[C@]34CCCN24)c(-c2ccccc2)n1 | -63.3

Compound | hERG current change (%, negative = inhibition) at 10uM [%]
O=C(NCCCCNC(=O)c1ccc(F)cc1)c1ccc(F)cc1 | 13.3
CCc1cc2c(SCC(=O)NCC3CCCO3)ncnc2s1 (stereo not shown) | -1.05
Cc1ccc2nc(C3CCN(CC(=O)N4CCCCCC4)CC3)[nH]c2c1 | -22.2
CS(=O)(=O)Nc1ccc(C(=O)N2CCCCC2)cc1 | -3.35
COC(=O)c1ccc(NC(=O)C[n+]2ccccc2C)cc1.[Cl-] | 10.1
COc1cc(OC)c2c(-c3ccccc3)cc(=O)oc2c1C(CCN1CCCC(C)C1)c1ccc(N(C)C)cc1 (stereo not shown) | -30
CCc1nn(CCCC(=O)NCc2ccc(C)cc2)c(=O)c2cc3occc3n12 | -8.1
CCC(=O)OCCn1c(Br)nc2c1c(=O)[nH]c(=O)n2C | -0.796
CCOC(=O)C1CCCN(C(=O)c2cnn3c(C(F)F)cc(-c4ccc(C)cc4)nc23)C1 (stereo not shown) | -38.4
C/C(=N\NC(=O)c1ccc(CN2CCOCC2)cc1)c1ccc([N+](=O)[O-])cc1 | -7.18
Cc1ccc(C)c2[nH]c(=O)c(CN(Cc3cccnc3)C(=S)NCc3ccco3)cc12 | -61.1
O=C1CC2(CCN(C(=O)c3cccc(Cl)c3)CC2)Oc2ccccc21 | -78.5
Cc1cc(C)n(CC(O)COc2ccc(F)cc2)n1 (stereo not shown) | 9.76
COCC(C)N1CCC(Oc2ccc(C(=O)N3CCCC3)cc2)CC1 (stereo not shown) | 5.11
Cc1occc1C(=O)/C(C#N)=C/c1ccc(O)c(Br)c1 | 6.16
Cc1ccc(S(=O)(=O)NC2=NCN(CCN3CCOCC3)CN2)cc1 | 8.55
OCCCCO | 13.7
CC(C)(C)c1ccc(CN(Cc2ccccc2)C(c2ccccn2)c2nnnn2C(C)(C)C)cc1 (stereo not shown) | 2.44
CCOc1ccc(Nc2nc(NCC3CCCO3)c3ccccc3n2)cc1.Cl (stereo not shown) | -72.3
Cc1cc(S(=O)(=O)Nc2ccc3ccccc3c2)c(C)s1 | -0.508
COc1ccc(CNS(=O)(=O)c2ccc(S(=O)(=O)NC3CC3)cc2)cc1 | 17.9
COc1ccccc1NC(=S)NC(=O)C(C)(C)C | -9.31

Compound | hERG current change (%, negative = inhibition) at 10uM [%]
COc1ccc(CN(C)C(=O)C2CCN(C(=O)Nc3ccccc3)CC2)cc1 | -16.3
COC(=O)c1ccccc1Oc1nc(Cl)cc(OC)n1 | -12.1
COC(=O)c1ccc(C)c(NC(=O)CCc2ccc(OC)cc2)c1 | -3.01
CCOC(=O)C(CC(=O)Nc1nc(C(C)=O)c(C)s1)C(C)c1ccccc1 (stereo not shown) | 2.61
CC(C)(C)C(=O)CN1C(=O)NC2(CCCc3ccccc32)C1=O (stereo not shown) | 14
O=C(c1ccc(NS(=O)(=O)c2cccc3cccnc23)cc1)N1CCCCC1 | 12
CCCCN=Cc1sc2ccc(OCC)cc2c1O | 3.66
O=C(c1ccc(Br)o1)N1CCN(CCOc2ccccc2)CC1 | -54.1
CCN(CC)CCSc1nnc(Nc2ccccc2)n1-c1ccccc1 | -75.9
CCOc1ccc(NC(=S)N2CCCN(Cc3cccc(Cl)c3)C2)cc1 | -17.6
Cc1ccc(C(=O)Nc2cccc(C(F)(F)F)c2)cc1NC(=O)c1nccn1C | 1.96
COc1ccc(CC(=O)NC(C)CCc2ccccc2)cc1OC (stereo not shown) | 8.96
CCCCN(C)C(=O)c1cn(CC)c2ccc(S(=O)(=O)N(C)C)cc2c1=O | 8.08
CC(c1ccccc1)N1C(=O)c2ccc(C(=O)NCc3cccnc3)cc2C1=O (stereo not shown) | -18.4
CCOC(=O)C1(C)NC(c2ccco2)C2C(=O)N(c3ccccc3)C(=O)C21 (stereo not shown) | 10.4
CCc1ccc(C(=O)NC(CC(C)C)C(=O)O)cc1 (stereo not shown) | -2.4
Cc1cc(NC(=O)C2CC=CCC2C(=O)O)no1 (stereo not shown) | -1.9
Cc1ccc(C(=O)N2CCN(c3ccc(NC(=S)NC(=O)Cc4ccccc4)cc3)CC2)cc1 | -17.1
COc1ccc(N2CCC(CNC(=O)Nc3cccc(OC)c3)C2)cc1 (stereo not shown) | -15.7
